Reference: PubChem BioAssay AID2685 (National Center for Advancing Translational Sciences (NCATS), 2010)
Out of some 320,000 compounds screened, about 2,100 (0.66%) were called active. Another 53% or so got no clear call; they are omitted. This is one part of a sample in which actives are shown more often than they occur. Calls follow the shape of the dose curve; as a rule, active = well fitted inhibition curve with a large enough effect in the signal ratio, with a control signal flat (not every such curve was filed as active); inconclusive = small, poorly fitted or top-dose-only effect, or effect the other way, or a change in a side signal; inactive = flat fitted curve, though single readings scatter; the % refers to the signal ratio.

Assay: qHTS Assay for Lipid Storage Modulators in Drosophila S3 Cells;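 as to cell number change: cells counted by Cell Tracker Red CMTPX staining in the red channel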; as to lipid storage change, negative = inhibition: % is scaled to controls: 0 for no effect and ±100 for the full control effect
Conditions: BODIPY lipid droplet fluorescence, 18-24 h, cells fed with added oleic acid; cell number change: measured here: cell count max response; series mostly up to 46.1 µM; lipid storage change, negative = inhibition: at the top concentration
Summary of the method: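 Drosophila S3 cells loaded with oleic acid (400 uM, as added) and compounds at several concentrations; lipid droplets imaged by 488-nm laser-scanning cytometry, 500–530 nm intensity and object ratio to cell channel. Percent activity normalized to 20 uM Triacsin C.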
Potency is read from the fitted curve at half-maximal effect.

| SMILES | outcome | cell number change [%] | lipid storage change, negative = inhibition | Potency |
| --- | --- | --- | --- | --- |
| CC(=O)Nc1ccc(SC(C)C(=O)NC(N)=O)cc1 (configuration not stated) |  | -18.8 |  | 29.1 µM (active) |
| COc1ccc(C)cc1S(=O)(=O)N1CCCCC1 |  | 6.88 | 9.28% (inactive) |  |
| COc1cc(OC)c2ccc(=O)oc2c1C(CCN1CCCC1)c1ccc(N(C)C)cc1 (configuration not stated) |  | 0.759 | 0.139% (inactive) |  |
| Cc1ccc(NC(=O)COC(=O)CCc2ccc(S(=O)(=O)N3CCOCC3)cc2)c(C)c1 |  | 16.8 | 7.65% (inactive) |  |
| CCc1ccc(C(=O)/C=C/c2ccc([N+](=O)[O-])o2)cc1 |  | -21.1 |  | 1.3 µM (active) |
| Cc1cc(C(F)(F)F)c2c(N)c(C(=O)NC3CC3)sc2n1 |  | -6.29 |  | 17.8 µM (active) |
| N#C/C(=C\c1cccs1)C(=O)NCc1ccccc1 |  | -1.86 | -2.68% (inactive) |  |
| CSC1=NCCN1C(=O)C12CC3CC(CC(C3)C1)C2 |  | -43.3 |  | 1.3 µM (active) |
| Cc1cccc(NC(=O)Nc2ccccc2)n1 |  | -19.9 | -0.183% (inactive) |  |
| CN(C)c1ccc(CN(C(=O)c2cccs2)C2CCS(=O)(=O)C2)cc1 (configuration not stated) | inactive | 15.9 |  |  |
| CCOc1ccccc1OCCn1ncc2ccc(OC)c(OC)c2c1=O |  | 16.5 | -3.25% (inactive) |  |
| Cc1cc(C)c(S(=O)(=O)N2CCN(C(=O)N3CCOCC3)CC2)c(C)c1 |  | -4.21 |  | 3.66 µM (active) |
| CCOc1ccc(S(=O)(=O)N2CCC(C(=O)NCc3ccncc3)CC2)cc1Cl |  | -18.4 | 29.2% (inactive) |  |
| Cc1nnnn1/C(=C\c1ccccc1)C(=O)OCC(=O)N1CC2(C)CC1CC(C)(C)C2 (configuration not stated) |  | -4.4 |  | 1.84 µM (active) |
| COc1ccc(C)cc1S(=O)(=O)N(CC(=O)Nc1cccc([N+](=O)[O-])c1)c1cc(C)cc(C)c1 | inactive |  |  |  |
| CC1(C(=O)NCc2ccccc2)Oc2ccccc2NC1=O (configuration not stated) |  | -4.11 |  | 23.1 µM (active) |
| CCCc1cc2c(=O)c(-c3ccccn3)c(C)oc2cc1O |  | -9.21 | 11.3% (inactive) |  |
| O=C(c1ccc(F)c(F)c1)N1CCCc2ccccc21 |  | 4.4 | -1.08% (inactive) |  |
| COc1ccc(Cc2nc3ccccc3[nH]c2=O)cc1 |  |  |  | 3.26 µM (active) |
| CCC(C)(C)NC(=O)CN(C(=O)c1snc(C(N)=O)c1N)c1ccc2c(c1)OCCO2 | inactive | 19.8 |  |  |
| Cc1ccc(C(CNC(=O)Nc2ccccc2)N2CCN(C)CC2)cc1 (configuration not stated) |  | 20.2 |  | 7.31 µM (active) |
| CCOC(=O)c1ccc(NC(=O)c2nc[nH]c2C(=O)N2CCc3ccccc3C2)cc1 |  | 9.14 | 13.6% (inactive) |  |
| O=C(O)COc1c(-c2ccc(Cl)cc2)oc2ccccc2c1=O |  | 7.07 | -2.1% (inactive) |  |

| SMILES | outcome | cell number change [%] | lipid storage change, negative = inhibition | Potency |
| --- | --- | --- | --- | --- |
| COc1ccc(OCCCC(=O)Nc2cccc([N+](=O)[O-])c2)cc1 |  | 10.1 | -0.331% (inactive) |  |
| O=c1[nH]c2ccccc2n2c(-c3ccncc3)nnc12 |  | -11.8 | -8.9% (inactive) |  |
| CC(=O)Nc1ccc(SCC(=O)c2c(N)n(Cc3ccccc3)c(=O)n(C)c2=O)cc1 |  | 14.5 | -2.16% (inactive) |  |
| Cc1nc(-c2ccc(S(=O)(=O)Nc3cc(S(=O)(=O)N(C)C)ccc3C)s2)cs1 |  | 1.19 | 11.7% (inactive) |  |
| COc1ccc(OC)c(NS(=O)(=O)c2ccc(Cl)nc2)c1 |  | 7.58 | -10.3% (inactive) |  |
| COc1ccc(CCNC(=O)CCCOc2cc(=O)n(C)c3ccccc23)cc1OC |  | 11.7 | -2.82% (inactive) |  |
| COCCNC(=S)Nc1ccc(S(=O)(=O)Nc2ncccn2)cc1 | inactive |  |  |  |
| O=c1cc2c(n[nH]1)CCCC2 |  | -2.03 |  | 0.58 µM (active) |
| O=C(CSc1cn[nH]n1)Nc1ccccc1F |  | 16.5 | -23.4% [at 0.0737 µM] (inactive) |  |
| Cc1cccc(N2CCN(C(=O)c3ccc(CS(=O)Cc4ccc(Cl)cc4)o3)CC2)c1C (configuration not stated) | inactive | -21 |  |  |
| COc1cc2c(cc1OC)C1Cc3ccc(OC)c(OC)c3C[N+]1([O-])CC2 (configuration not stated) |  | 8.62 | 0.646% (inactive) |  |
| CCCCOC(=O)c1ccc(Nc2ncnc3nc[nH]c23)cc1 |  | 2.99 | 23.4% (inactive) |  |
| COC(C(=O)Nc1ccnn1C1CCN(Cc2ccc(C)s2)CC1)c1ccccc1 (configuration not stated) |  | -1.51 | 4.04% (inactive) |  |
| C=CCn1c(C)c(C(C)=O)c(N2CCN(c3ccccc3)CC2)nc1=S |  | -14.3 | 4.46% (inactive) |  |
| CCn1c(NC(=O)c2cccc(Cn3cc(Cl)cn3)c2)nc2ccccc21 |  | -10.4 | 3.94% (inactive) |  |
| COCCNC(=O)C1CCN(S(=O)(=O)c2ccccc2)CC1 |  | -5.9 | -7.72% (inactive) |  |
| Cc1c(C)n(CCO)c2ncnc(Nc3ccc(F)cc3)c12 |  | 17.8 | 1.25% (inactive) |  |
| COc1ccccc1NC(=O)CCCNC(=O)Cn1cnc2sc(C)c(C)c2c1=O | inactive | 9.46 |  |  |
| Cn1cccc1C(=O)OCC(=O)Nc1cc(C(C)(C)C)nn1-c1ccccc1 |  | 10.4 | 2.46% (inactive) |  |
| CCCCn1c(N)c(N(CC(C)C)C(=O)c2cnccn2)c(=O)[nH]c1=O | inactive | -16.5 |  |  |
| COc1ccc(CSc2nnc(C)s2)cc1F |  | 9.99 | 3.56% (inactive) |  |
| CN(C)S(=O)(=O)c1ccc(C(=O)NCCOc2ccccc2)cc1 |  | -3.57 | -16.1% (inactive) |  |
